Among the data in PubChem BioAssay (NCATS) are Potency values, retold here.

In test [1] the target is Glutathione peroxidase 1 (Homo sapiens) (UniProt P07203). The test is described as follows: Primary qHTS Assay for Inhibitors of Recombinant Selenoprotein Glutathione Peroxidase 1 (GPX1) (AID 1845191). Also: nearly all actives have a fitted effect of over 65% in size. In a few lines: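 10 nM GPX1 + cpd, 30 min RT; start w/ 1 mM GSH, 0.5 mM cumene hydroperoxide, 0.5 mM NADPH, 100 nM GR, 0.01% BSA; buffer 50 mM Tris-HCl pH 7.5, 2 mM EDTA, 150 mM NaCl; Fl 340/450, 0 & 15 min.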
Sequence of Glutathione peroxidase 1 (Homo sapiens) (P07203 whole entry, looked up): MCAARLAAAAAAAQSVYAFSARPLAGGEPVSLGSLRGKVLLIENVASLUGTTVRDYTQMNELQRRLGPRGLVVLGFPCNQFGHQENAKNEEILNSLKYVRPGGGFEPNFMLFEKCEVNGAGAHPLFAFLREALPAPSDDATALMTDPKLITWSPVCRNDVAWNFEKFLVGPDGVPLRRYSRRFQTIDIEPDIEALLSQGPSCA
A general note: qHTS replaces the single test concentration by a dilution series.

Test [2] addresses Luciferin 4-monooxygenase (Photinus pyralis) (UniProt P08659). The test is described as follows: Primary firefly luciferase (FLuc) qHTS assay for identification of artifact compounds. (AID 1845220). Also: nearly all actives have a fitted effect of over 60% in size. Also: potency is read from the fitted curve at half-maximal effect. The gist of the method:
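Cell-free, 1536-well qHTS. Buffer pH 7.6 with 0.01% Tween-20 and 0.05% BSA; 10 uM D-luciferin, 10 uM ATP; 10 nM P. pyralis luciferase; luminescence after 5 min.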

Test [3] can be described thus: Primary fluorescence-based thiol-reactive (MSTI) qHTS assay for identification of artifact compounds. (AID 1845221). Also: nearly all actives have a fitted effect of over 65% in size. Also: potency is read from the fitted curve at half-maximal effect. In a few lines:
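qHTS titration of compound; 4 uM MSTI, PBS pH 7.4, 2% DMSO; 1 h RT, dark; fluorescence 525/598 nm; normalized to Acetyl-MSTI and MSTI; 4-parameter Hill fit.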

Test [4] is described as follows: Primary redox qHTS assay for identification of artifact compounds. (AID 1845223). The gist of the method:
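Amplex Red (25 uM) and HRP (250 mU/mL) in HBSS, with compounds for 15 min, then 250 uM DTT for 30 min, room temperature, dark. Fluorescence 525/598 nm read; normalized to DMSO and 10 uM DA3003; Hill fit.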

Test [5] has as its system Nanoluciferase (engineered Oplophorus gracilirostris luciferase). Briefly: Primary Nanoluciferase (NLuc) qHTS assay for identification of artifact compounds. (AID 1845222). Also: series mostly up to about 54 µM. In a few lines: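 Compounds are pinned into diluted (1:55) conditioned medium of NLuc-expressing S16 cells and held 15 min at room temperature protected from light. Nano-Glo substrate follows, and luminescence is read 5 min later.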

For test [6], the target named is Phospholipid hydroperoxide glutathione peroxidase GPX4 (Homo sapiens) (UniProt P36969). The test is described as follows: Primary qHTS Assay for Inhibitors of Recombinant Selenoprotein Glutathione Peroxidase 4 (GPX4) (AID 1845192). Also: nearly all actives have a fitted effect of over 65% in size. Also: potency is read from the fitted curve at half-maximal effect. In a few lines: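 NADPH consumption, followed by fluorescence at 340/450 nm between 0 and 15 min, reports GPX4 activity via coupled glutathione reductase (100 nM). Enzyme 200 nM was pre-exposed to compound 30 min; 0.5 mM cumene hydroperoxide and 1 mM GSH served as substrates.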
Sequence of Phospholipid hydroperoxide glutathione peroxidase GPX4 (Homo sapiens) (P36969 whole entry, looked up): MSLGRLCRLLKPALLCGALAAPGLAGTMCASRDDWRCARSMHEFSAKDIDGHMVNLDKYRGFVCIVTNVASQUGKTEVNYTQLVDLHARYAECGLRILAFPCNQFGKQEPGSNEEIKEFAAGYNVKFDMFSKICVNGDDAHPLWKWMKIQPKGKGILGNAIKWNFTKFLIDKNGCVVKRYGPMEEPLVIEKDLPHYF

Results filed as inconclusive are left out. The source made the active and inactive calls. Calls follow the shape of the dose curve; as a rule, active = well fitted curve in the direction sought with a large enough effect; inconclusive = small, poorly fitted or top-dose-only effect, or another doubt; inactive = no such curve, though single readings can be large; an effect the other way counts as inactive or inconclusive.

In the case of `O=C(Nc1ncc([N+](=O)[O-])s1)c1ccccc1O`, the Potency result in test [1] and in test [4] was “inactive” in each case. For the same molecule, the Potency in test [2] is 0.849 µM (active); in test [3] it was 2.38 µM (active).
With `COc1ccc(C#Cc2ccc(C(=O)N3CCC[C@@H](O)C3)c(F)c2)cc1`, the Potency result in test [1], in test [2], in test [3], in test [5] and in test [4] was “inactive” throughout.
With `CCOC(=O)[C@@]1(CCCCCCOc2ccc(Cl)cc2)CO1`, in test [6], the Potency entry is “inactive”.
Consider `O=C([C@@H](Cc1cccc(C(F)(F)F)c1)NS(=O)(=O)c1cc(F)c2c(c1)CCNC2)N1CCCC1`, for which the Potency result in test [1], in test [2], in test [3], in test [5] and in test [4] was “inactive” each time.
Turning to `O=C(O)c1cc(N(Cc2ccc(C3CCCCC3)cc2)C(=O)c2ccc(Oc3ccccc3)cc2)ccc1O`, the Potency entry in test [1], in test [2], in test [3], in test [5] and in test [4] was “inactive” each time.
For `C/C=C/C=C/c1cc2c(C=O)c(O)c(CC=C(C)C)cc2o1`, the Potency entry in test [1], in test [5] and in test [4] was “inactive” each time. The Potency in test [3] was 21.2 µM (active).
As to `COc1cc(C[C@@H]2NCCc3cc(O)c(O)cc32)cc(OC)c1OC`, the Potency entry in test [6] was “inactive”.
With `C[N+](C)(CCCCCC[N+](C)(C)C1c2ccccc2-c2ccccc21)C1c2ccccc2-c2ccccc21`, in test [6], the Potency entry is “inactive”.
Still for that read-out and setting: in the case of `Oc1cccc(-c2c3nc(c(-c4cccc(O)c4)c4ccc([nH]4)c(-c4cccc(O)c4)c4nc(c(-c5cccc(O)c5)c5ccc2[nH]5)CC4)C=C3)c1` it was “inactive”.
`CC(=O)S[C@@H]1CC2=CC(=O)CC[C@]2(C)[C@H]2CC[C@@]3(C)[C@@H](CC[C@@]34CCC(=O)O4)[C@H]12`: the Potency entry in test [6] was “inactive”.
The same measure, in the same setting: to `O=P(O)(O)OC(Cn1cncn1)(Cn1cncn1)c1ccc(F)cc1F` belongs “inactive”.
In the case of `CC[C@@H]1C[C@]1(NC(=O)[C@@H]1C[C@@H]2CN1C(=O)[C@H](C(C)(C)C)NC(=O)OCC(C)(C)CCCCc1cccc3c1CN(C3)C(=O)O2)C(=O)NS(=O)(=O)C1CC1`, the Potency entry in test [1], in test [2], in test [3], in test [5] and in test [4] was “inactive” in each case.
Regarding `COc1ccc(C(=O)O[C@H]2C=COC=C3C=C4C(=O)N(C)C(=S)C(=O)N4[C@@H]32)cc1Oc1cc(C=O)ccc1O`, the Potency in test [6] was 3.13 µM (active). Further, the Potency entry in test [2], in test [3], in test [5] and in test [4] was “inactive” in each case.
For the molecule `COc1cc2c(cc1OC)CN(C(=O)/C=C/c1c(-c3ccccc3)n(C)c3ncccc13)CC2`, the Potency entry in test [6], in test [2], in test [3] and in test [5] was “inactive” throughout.
On to `CC(NC(=O)Cc1cc(F)cc(F)c1)C(=O)NC1C(=O)N(C)c2ccccc2-c2ccccc21` (stereo not given), for which the Potency result in test [6], in test [2], in test [3], in test [5] and in test [4] was “inactive” each time.
Consider `CC(=O)O[C@H]1CC[C@]2(C)[C@H]3CC[C@]4(C)Oc5oc(C)cc(=O)c5C[C@H]4[C@]3(C)CC[C@H]2C1(C)C`, for which the Potency result in test [6], in test [2], in test [3], in test [5] and in test [4] was “inactive” each time.
Take `O=C(OC1CN2CCC1CC2)N1CCc2ccccc2C1c1ccccc1` (stereo not given): the Potency entry in test [6], in test [2], in test [3], in test [5] and in test [4] was “inactive” in each case.
`COC1CC/C=C(\C)C(=O)Nc2cc(O)cc(c2)CC(C)CC(OC)C(O)C(C)/C=C(\C)C1OC(N)=O` (stereo not given): the Potency entry in test [6], in test [2], in test [3] and in test [5] was “inactive” throughout.
Turning to `Cc1c(NC(=O)OCC2COCCN2)cn2ncnc(Nc3ccc4c(cnn4Cc4cccc(F)c4)c3)c12` (stereo not given), the Potency entry in test [6], in test [2], in test [3], in test [5] and in test [4] was “inactive” in each case.
As for `Cc1cccc(N2CCN(C(=O)c3cc(S(=O)(=O)N(C)C)ccc3N3CCCC3)CC2)c1C`, the Potency entry in test [6], in test [2], in test [3], in test [5] and in test [4] was “inactive” in each case.
Turning to `COc1ccc(CCc2nc3cc(-c4c(C)noc4C)ccc3n2CC(C)N2CCOCC2)cc1Cl` (stereo not given), the Potency result in test [6], in test [2], in test [3] and in test [5] was “inactive” in each case.
Turning to `COc1cc(NC(=O)c2cc(C3CC3)on2)c(OC)cc1Cl`, the Potency entry in test [6], in test [2], in test [3], in test [5] and in test [4] was “inactive” each time.
As to `CC(C)S(=O)(=O)NC[C@H](C)c1ccc(-c2ccc(CCNS(C)(=O)=O)cc2)cc1`, the Potency result in test [6], in test [2], in test [3], in test [5] and in test [4] was “inactive” each time.
As to `O=C(O)C1=CO[C@@H](O[C@@H]2O[C@H](CO)[C@@H](O)[C@H](O)[C@H]2O)[C@@H]2C(CO)=CC[C@H]12`, the Potency result in test [6], in test [2], in test [3], in test [5] and in test [4] was “inactive” in each case.
Take `C=CC(C)(O)CC[C@@H]1[C@@]2(C)CCCC(C)(C)C2CC[C@@]1(C)O` (stereo not given in full): the Potency result in test [6], in test [2], in test [3], in test [5] and in test [4] was “inactive” throughout.
Turning to `CC(=O)O[C@H]1[C@H](O)C[C@@]2(C)C(CC[C@]3(C)C2CC=C2C4CC(C)(C)CC[C@]4(C(=O)O)CC[C@]23C)C1(C)C` (stereo not given in full), the Potency result in test [6], in test [2], in test [3] and in test [5] was “inactive” each time.
In the case of `COc1ccc([C@H]2OC[C@H]3O[C@@H](O[C@H]4[C@@H]2NC[C@@H]4O)[C@H](O)[C@H]3O)cc1`, the Potency result in test [6], in test [2], in test [3], in test [5] and in test [4] was “inactive” in each case.
`CCC/C=C/c1cc2c(C=O)c(O)c(CC=C(C)C)cc2o1`: the Potency entry in test [6], in test [2], in test [5] and in test [4] was “inactive” each time. In addition, in test [3], the Potency is 23.8 µM (active).
